Screens: PubChem BioAssay, Broad Institute
Rows were chosen to be rich in hits. Some 3% of all compounds tested hit in one or more screens of this group.
Wnt bcat act: Wnt/beta-catenin pathway activation. Wnt/beta-catenin reporter cell assay, activator, plate reader. activation, % at 9.35 µM. actives 1.2% (n = 300,000). AID 743398; in the data active means activation above about 30%, passing the limit was not always enough; inconclusive means no clear call, values can overlap the other calls;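 further: 0% = neutral control wells and 100% = positive control wells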
MITF TRPM1 HTS: activators of MITF-driven TRPM1 promoter activity in SK-MEL-5 cells | actives 0.75% (n = 300,000) | SK-MEL-5 TRPM1-promoter luciferase, 24 h; % of positive control, neutral wells = 0 | activation, % at 12.5 µM;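 active means mean activation of at least 80% with every replicate also reaching 80%; inconclusive means mean reaches 80% but some replicate falls short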;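 further: 0% = neutral control wells and 100% = parthenolide positive control wells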
C2C12 statin: suppression of simvastatin myotoxicity; C2C12 myotubes + simvastatin, ATP luminescence, 48 h; scaled: DMSO 0, geranylgeraniol control 100; rescue of ATP level, % at 7.49 µM; actives 0.78% (n = 330,000); AID 602340;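 active means mean ATP rescue above about 67%, or every replicate alone reaching that limit, limit read from the data, passing the limit was not always enough; inconclusive means no clear call, values can overlap the other calls; inactive means mean under the limit and some replicate under it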;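 further: myotubes were challenged with 10 µM simvastatin during compound exposure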
esBAF inh: inhibitors of esBAF chromatin remodeling in mouse ES cells. actives 2% (n = 350,000). reporter increase, % at 12.5 µM. Bmi1-luciferase knock-in reporter, 24 h; 100% = twice the neutral-well signal; in the data active means activation above about 40%; inconclusive means no clear call, values can overlap the other calls;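 further: 0% = median of the plate's neutral control wells and 100% = double that signal; a rise in the Bmi1 reporter signal indicates esBAF inhibition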
Numbers without * were called inactive; ? = inconclusive; · = no result given; ! = not confirmed by another sample.

SMILES	Wnt bcat act	MITF TRPM1 HTS	C2C12 statin	esBAF inh
CO[C@@H]1CN(C)C(=O)c2cc(NS(=O)(=O)c3ccccc3Cl)ccc2OC[C@H](C)NC[C@@H]1C	·	·	-2	-5
Clc1cc(Cl)c(OCc2nc(-c3ccccn3)no2)cc1Cl	51*	·	-12	7
COc1ccccc1Nc1nc(N)nc(CSC(=S)N2CCCCC2)n1	35*	16	·	·
CN(CC(=O)Nc1ccc(Cl)c(S(=O)(=O)N(C)C)c1)Cc1ccccc1	9	59	-13	65*
Cc1ccsc1C(=O)OCC(=O)N1C(C)CCCC1C (stereo unspecified)	11	27	3	79*
CN(C)CCCNC(=O)C[C@@H]1CC[C@@H](NC(=O)c2ccccc2F)[C@@H](CO)O1	·	·	-5	0
Cc1c(Cl)cccc1NC(=O)c1cc(-c2ccccc2O)n[nH]1	10	74	·	49*
Cc1ccc(OCc2cc(C(=O)NCCn3cccn3)no2)cc1C	0	27	34	13
O=C1Nc2ccccc2/C1=C/c1cnc(-c2ccccc2)[nH]1	41*	·	4	?
CC(=O)NC(Cc1c[nH]c2ccccc12)C(=O)OCC(=O)Nc1ccc2c(c1)OCO2 (stereo unspecified)	-3	-10	14	-7
CCC(=O)N/C(N)=N/c1nc2ccccc2o1	11	?	·	·
CC(C)c1ccc(CNc2ccc([N+](=O)[O-])cn2)cc1	7	89*	·	·
O=C(CCl)N1c2ccccc2Oc2ccc3ccccc3c21	8	-87	-11	50*
CO[C@H]1CN(C)C(=O)c2cc(NS(=O)(=O)c3ccccc3)ccc2OC[C@H](C)N(Cc2nccs2)C[C@@H]1C	·	·	13	-2
COc1ccc(-c2coc3cc(O)c(OC)cc3c2=O)cc1	9	67	5	23
Oc1ccc(/C=N/N2CCCCC2)cc1O	-2	27	5	-8
Nc1nc2c(-c3ccc(Br)cc3)nnn2c2ccccc12	43*	40	-27	16
C[C@@H](NC(=O)[C@H]1[C@H](CO)[C@H]2Cn3c(ccc(-c4ccccc4)c3=O)[C@H]2N1C)c1ccccc1	·	·	10	-2
O=C(Nc1sc2c(c1C(=O)O)CCC2)c1ccccc1	?	7	-24	53*
CC(=O)N[C@H]1C=C[C@H](CC(=O)NCc2ccc(Cl)cc2)O[C@@H]1CO	·	·	-2	1
COc1ccc(NC(=O)N(C)C[C@@H]2Oc3cc(C#CCC(C)C)ccc3S(=O)(=O)N([C@H](C)CO)C[C@@H]2C)cc1	·	·	0	5
Cc1nc(N=Nc2ccc(O)cc2)n[nH]1	44*	38	-5	4
C[C@@H]1CN([C@@H](C)CO)C(=O)c2cc(NC(=O)c3ccccc3)ccc2O[C@@H](C)CCCCO[C@@H]1CN(C)Cc1ccc2c(c1)OCO2	·	·	·	0
CCC(=O)N1C[C@H](C)[C@H](OC)CN(C)C(=O)c2ccc(NC(=O)c3ccc(F)cc3)cc2OC[C@H]1C	·	·	12	3
C[C@@H]1CN([C@H](C)CO)C(=O)c2c(c3ccccc3n2C)-c2ccccc2CO[C@@H]1CN(C)C(=O)Nc1ccc2c(c1)OCO2	-2	·	2	3
SMILES	Wnt bcat act	MITF TRPM1 HTS	C2C12 statin	esBAF inh
CCOC(=O)c1cnc2cc(-c3ccc(Cl)cc3)nn2c1N	21	149*	-15	67*
Cc1ccc(OCc2cc(C(=O)N(C)Cc3cnn(C)c3)no2)cc1C	-1	·	6	46*
CN1CCN(c2ccc(NC(=S)NC(=O)/C=C/c3ccco3)cc2)CC1	0	43	0	45*
O=C(COC(=O)C12CC3CC(CC(O)(C3)C1)C2)Nc1ccc(Br)cc1F	?	129*	2	17
C#CCOC(=O)CCCC(=O)Nc1ccccc1OC	50*	1	-9	0
C[C@@H]1CN([C@@H](C)CO)C(=O)c2cc(NC(=O)Nc3ccc4c(c3)OCO4)ccc2O[C@@H](C)CCCCO[C@H]1CN(C)C(=O)Nc1ccccc1	·	·	-15	66*
Nc1c(C(=O)Nc2ccc3c(c2)OCCO3)nnn1Cc1cccc(F)c1	?	115*	25	69*
O=c1c2ccccc2oc2cc(Br)ccc12	-3	22	3	71*
CN(C)CCCNC(=O)[C@@H]1[C@@H](CO)[C@@H]2Cn3c(cccc3=O)[C@H]1N2CC1CC1	·	·	5	-5
C[C@H](CO)N1C[C@H](C)[C@@H](CN(C)C(=O)Nc2ccc(F)cc2)Oc2c(NC(=O)C3CCOCC3)cccc2C1=O	·	·	6	4
O=C(CCN1CCCCC1)N[C@@H]1CC[C@H](CCNS(=O)(=O)c2ccc(F)cc2)O[C@H]1CO	·	·	4	-2
COc1cc(OC)cc(C(=O)NCC(=O)Nc2ccc(C)c(Cl)c2)c1	46*	11	0	0
Cc1nnc(SCc2ccc(F)cc2Cl)s1	·	72	18	50*
N/C(CS(=O)(=O)c1ccccn1)=N\OC(=O)c1ccc(Cl)cc1	10	·	·	·
CNC[C@@H]1OCCCC[C@@H](C)Oc2ccc(NC(=O)Cc3ccccc3)cc2C(=O)N([C@H](C)CO)C[C@H]1C	·	·	-36	-14
Cc1cccc(NC(=O)c2cc(-c3cc(C)c(C)cc3O)n[nH]2)c1	?	69	1	70*
Cc1cc(Nc2ccc(Br)cc2)nc(-c2ccccc2O)n1	3	·	-6	9
CC(C)(C)Cc1nnc(NC(=O)c2ccc([N+](=O)[O-])cc2)s1	17	39	·	·
CN1C(=O)c2cc(NC(=O)c3ccccc3Cl)ccc2OC[C@@H]2O[C@@H](CC(=O)NCC(F)(F)F)CC[C@@H]21	·	·	5	3
CN(C)Cc1cn(CC[C@H]2CC[C@@H](NC(=O)Nc3ccc4c(c3)OCO4)[C@H](CO)O2)nn1	·	·	-3	-1
COc1ccc(NC(=O)c2ccc3c(c2)N(C)CCS3)cc1	53*	·	11	85*
C[C@H](CO)N1C[C@H](C)[C@@H](CN(C)S(=O)(=O)c2cccs2)Oc2c(NC(=O)Nc3ccc4c(c3)OCO4)cccc2C1=O	-1	9	-17	57*!
CCOC(=O)/C=C1\SCC(=O)N1CC(=O)Nc1ccc2c(c1)CCC2	43*	-9	-11	1
CS(=O)(=O)NCCSc1nnnn1-c1ccccc1	·	-1	·	·
COC(=O)Nc1c(-c2ccccc2)nc2ccccn12	·	-7	1	3
SMILES	Wnt bcat act	MITF TRPM1 HTS	C2C12 statin	esBAF inh
COc1ccc(CNc2ncnc3c2[nH]c2ccccc23)cc1	-1	·	·	·
C[C@H]1CN([C@@H](C)CO)C(=O)c2cc(-c3ccc(F)cc3)cnc2O[C@@H]1CN(C)C(=O)Cc1ccccc1	·	·	2	5
O=C(N/N=C\c1cccc(Cl)c1)c1n[nH]c2c1CCCC2	?	100*	·	·
Cc1ccc2nc(-c3ccc(NC(=S)NCC(C)(C)CN(C)C)cc3)sc2c1	56*	14	-2	-14
Cc1ccccc1-c1nc2cc(Cl)ccc2o1	38*	?	·	·
O=C(Nc1ccccc1)Nc1cccc(Cl)c1Cl	·	9	-6	60*
O=C(Nc1ccccc1N1CCOCC1)c1ccc2ccccc2c1	5	-13	2	55*
Cc1cccc(NC(=O)Nc2ccc(C)c(C)c2)n1	35*	32	10	48*
C[C@@H]1CN([C@@H](C)CO)C(=O)c2cccc(NC(=O)Nc3ccc(F)cc3)c2O[C@@H]1CN(C)C	·	·	-5	-5
